Source: PubChem BioAssay AID1508600 (Functional Genomics Laboratory (NCATS/FGL), 2020)
Screen size: about 53,000 sequences; about 3,700 (7%) were called active. The sample as a whole holds a higher share of actives than the screen did. Values without a mark were called inactive.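 Rule for the calls: active = gene knockdowns whose robust z-score for IL-1 alpha signal is at least 2 or at most -2, so actives lie on both sides; inactive = the rest.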

Assay: Components of the Cytosolic LPS Sensing Pathway: Gene Identification via Genome-wide siRNA Screen;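 note: robust z of the log signal after scaling to non-targeting control siRNA wells of the plate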
Conditions: RAW264.7 macrophages, IL-1a HTRF, actives lie on both sides, screened at 100 nM (by protocol), cells primed 5 h with Pam3CSK4 first
In short: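 RAW264.7 mouse macrophages reverse-transfected with single siRNAs (100 nM final) for 48h, primed with Pam3CSK4 for 5 hours, then transfected with LipidA for 24 hour. Supernatant IL-1a read by HTRF; values normalized to negative-control median, log-transformed robust z-scores.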

Sequence | z-score
CCUCCUUAUCCAUAAUAUUTT against Slc35a3 | 0.727
CCUGCUCUAGAGAAGAAGUTT against Naxe | 0.879
CCACGUGUCUUAGAAUUAATT against Gas1 | 1.67
GGACAGUUUGAUGAUGCCGTT against Coprs | -2.87 (active)
CGGCACUAGGAAGCUUUUATT against Inpp5a | -0.185
GGAUUCUGCUAGCAGUUCATT against Csn1s2a | -0.477
CCUGAAAGAUGCUCUCUAUTT against Inpp4b | 4.27 (active)
GGAGAAAUUCCCUUGCCACTT against Kbtbd12 | -0.0157
GGACAAAACCAUCUCCUUCTT against Olfr17 | 0.324
GGAAUAUGCUGCAAAAAUCTT against Camk2g | -1.58
CCAUGUCAGUUACAAUGCGTT against Gja6 | 1.54
GCAUCAUUAAGUGCUACCGTT against Pcdhac2 | -0.263
GGUUCAUCUGUACAAAAUCTT against Zfp110 | 0.708
GGACAGUUUACUCCAGAUATT against Foxc1 | 2.84 (active)
GGAUUUUUGAUGAUGUGUCTT against Arfgap1 | -0.795
GCUAAACAUAAAAAUCGACTT against Garre1 | -1.27
GGAAAACUGCUUUGAGCUGTT against Thap7 | 2.72 (active)
CCAGGCCAAAUCUCACAAUTT against A730008H23Rik | -2.2 (active)
GGUGGAGAAACAAAUUAGUTT against Rab9 | 1.47
GGCACGUCUGGACAACAUCTT against Cd22 | -0.707
GGCUGACUUCGUUUUCAUGTT against Derl3 | -2.01 (active)
GGAUCUCGAGUCUCAUCUCTT against Ccdc166 | 0.851

Sequence | z-score
GCUCUACUGCUUCUUAGUCTT against Olfr965 | -2.4 (active)
GGAAAUACUCUCAUCAUCGTT against Olfr214 | -1.17
GGUGUUGGAAGAGAUGCUGTT against Ap3m2 | 0.405
GGACAAUUACAACACUCAATT against Ablim3 | -0.00526
CGUGUUUAGGAAAAAUUGUTT against 2510039O18Rik | -0.398
GCAUUCGAAGCUCUUCUAATT against 4930474M22Rik | -1.89
GCUUUACUCCAGAUGGAUCTT against Chaf1b | 3.23 (active)
GGAGCUGAUGGUUGAAUGUTT against Ehbp1 | 0.177
GGCACUCAGAAAUAUUCAGTT against Nap1l3 | 3.84 (active)
GGAUUCGUUCAGCUAAGGGTT against Olfr1023 | 1.29
CCCAAAUACUCCAAUUAUATT against Fzd3 | 0.289
GGUUUAAGAAUGAAGUGGATT against Mtmr3 | -1.18
GCCUAUCCGACAACUUAGUTT against Slc25a17 | 0.136
GGAGAAAAUACAACUGUGATT against Ctrc | -1.05
GGGAAAAGAAAGUACCUACTT against Zcchc10 | 2.26 (active)
CCCAAUGAUCCUAACCAUUTT against Zfp459 | -1.08
GGUCAAUGUGAUUGAGGAUTT against Acap1 | 0.869
CGUGACAUGCACGACUUCUTT against Tac2 | 1.49
GCGAUUAUUUCGCUUUGGATT against Pcdha12 | -0.502
CCGCUUGCUCAUUGUAUCATT against Ruvbl2 | -0.976
GGAGACUUAGAAAAAGACUTT against Olfr1426 | 1.17
GGUGGUGCCAAGAUGUUGUTT against Aste1 | 2.26 (active)

Sequence | z-score
GGAGUAUGUCCAUUGUCACTT against Vmn1r230 | -2.54 (active)
GGUGUUCAACUCCACUAUGTT against Nhlrc1 | 0.511
CCAUCUCUCCAAAGGGCUGTT against Olfr32 | 0.056
GGUUAGCAGGGACCUAAUGTT against Zfp94 | 2.57 (active)
GGCUUUCGGUUAUGACCAATT against Alas2 | -0.385
GGAAGAAUGUAAGUAUACCTT against Zscan12 | 1.68
GGCCAAUGCCCUUUUUUGATT against Spem2 | 0.427
GGACGUGUUUUACAAAUACTT against Srsf1 | -0.979
GGGAUUCCACGGAUACUGUTT against Rnase13 | -0.858
CCGUACGAUGAUAAUACCATT against Clec4a3 | 2.29 (active)
GGAGAUCAGCUGUCUAAUGTT against Tmem237 | -0.207
GGAAAAUGCUGUCCAGUGGTT against Rdh11 | -0.858
CCCUGGUCGUCAUUUUCAATT against Morc2b | 1.54
GCUAGAUUUGAUGGUUCAGTT against Cacng5 | -1.62
GGAUUCACAUUUCUAAAGCTT against Adcy8 | 1.31
GCCUACAAUCGAGACAGUUTT against Sgca | 1.15
CAGGAUUCCUUGGACAUACTT against Olfr477 | -0.559
GGAAUAUCCAGUAUUGAUUTT against Cd180 | -0.396
GGAAGACAACUGAACAUUUTT against Ralgds | 0.837
AUCUGUUCCGGAGGAAUUUTT against 1700029I15Rik | 3.85 (active)
GCCACUACUAAUAGCAUGUTT against 5330438I03Rik | -1.68
GCAUUACUAAUCAAAGUGGTT against Abcb1b | -0.78

Sequence | z-score
GGAGUUCCAGCAGCUCUAUTT against Vsnl1 | 0.741
GGCUUUCUUUGCCAUGACCTT against Copg1 | -2.93 (active)
GGAAACAACUUUCUAUAACTT against Vmn1r195 | -0.487
CCUAAAGUCACAUCUAAGATT against Pum3 | 1.06
GCUAGAGUACAGCAAGCUGTT against Aifm3 | 1.21
GGAUGUAUGCCAAAGAAUUTT against Fmo5 | -0.0456
GGGUGUUGAAAGACUUUUATT against Tnks | -0.122
CGUCCAGUAUACGCUGGUUTT against Cdc45 | 5.41 (active)
GGAGCAUAUAUAGAAUUAGTT against Mrps22 | 3.01 (active)
GGAAGCACAUAGAAGCCAATT against Defb11 | -0.504
GGUAGUAGGAGUUUCCUACTT against 4933414I15Rik | 1.44
CGAGAUGAAUUUCUAGUAGTT against Tubgcp3 | 1.47
GGCUUCAGCUAUUGGGCAATT against Vsig1 | 2.19 (active)
GGGAAGUGACAUAUUCUCGTT against Brf2 | -0.277
GCUACAGGAUAAGUCCAAUTT against Kpnb1 | -2.01 (active)
GGCUAUACCUUUGACUAUGTT against Csnk1g1 | 0.0256
CGGAUGAGGUUUCUUUUAUTT against Phkb | 0.415
CCAAUAAGUGACCUUUUUUTT against Tmprss11b | -0.989
GCUCGUUGCAUAAAAAGAGTT against Creg2 | -0.286
GCUUAUAAUGCCAUUACUUTT against Rad21 | -0.548
GGAAAAAAUCAAGAGUGAATT against Fam50a | -0.157
GGAGUUAAUCAGUCAAAUGTT against Dclk2 | 0.754

Sequence | z-score
GGACAUCAUCCAGGAAAACTT against Bcar3 | -0.347
GGCCUGCUACUUUUGAUGCTT against Olfr166 | 0.0524
GGUGAUCCAAGACUUCCAGTT against Actl6b | 1.16
GGACAUUGCCCACAUGACCTT against Rnf227 | -0.15
CGACCUGUGGGAAGAUAUUTT against Apoa5 | -0.992
GGAACCUAUUUUUUCGUAUTT against Gen1 | -0.322
GGAUACACUGUUUGAAUGUTT against Cks1b | 0.00229
GGCAGUUAACACUUAAUGATT against Foxp2 | 0.609
GGUAUUCUUGGAAGGAGGGTT against Prss22 | 0.153
GCGGGCCAUGACAAUUACUTT against Slc45a1 | 0.566
GCAUGCUGAGGGACACAGUTT against 1810055G02Rik | -1.6
GCACUACCAAGGCGAUAACTT against Tspan18 | -0.624
GGUAUUCCAAUAACUGUACTT against Fip1l1 | -0.269
GGUCCAAUUACUGAAGGUUTT against Spaca7 | 2.09 (active)
CCAUGGGAUAUGAUUUACATT against Phf11a | 3.49 (active)
GGAAAUUUUUUCCUUUCCUTT against Olfr211 | -0.638
GCCAAGACCAUUCAGCCUUTT against Zfp579 | -0.394
CCAAAUGUAGCGGAACUGATT against Rsu1 | 0.195
GGAAACCUACUGUUGCACUTT against Wdr59 | -0.627
GGAAAGCAAGUCGUAAGCCTT against Mrps10 | -0.755
